Screening results: PubChem BioAssay, National Center for Advancing Translational Sciences (NCATS)
DRD3 antagonist – antagonists of human D3 dopamine receptor; 360,000 tested, 2.5% active; D3R cells, DiscoveRx beta-arrestin luminescence, antagonist mode; hits give low values; P35462; max response, negative = inhibition, %; in the data active = max response below about -50%; inconclusive = no clear call, values can overlap the other calls; note: % is set by controls: 0 for no effect and ±100 for the full control effect
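Cells plated overnight at 1500 cells/well, then exposed to library compounds with dopamine controls for 90 minutes at 37 degrees C. DiscoveRx reagent added for 30–60 minutes at room temperature; luminescence read, quantitative HTS format.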
D1 antag – blocks dopamine activation of the human D1 receptor. P21728. HEK293 TREx D1 cells, calcium flux, dopamine EC80; hits give low values. activity change, negative = inhibition, % at 10 µM. 360,000 tested, 3.2% active. AID 504652; in the data active = activity change below about -30%; note: % is set by controls: 0 for no effect and ±100 for the full control effect
Target sequence (P21728 whole entry, looked up): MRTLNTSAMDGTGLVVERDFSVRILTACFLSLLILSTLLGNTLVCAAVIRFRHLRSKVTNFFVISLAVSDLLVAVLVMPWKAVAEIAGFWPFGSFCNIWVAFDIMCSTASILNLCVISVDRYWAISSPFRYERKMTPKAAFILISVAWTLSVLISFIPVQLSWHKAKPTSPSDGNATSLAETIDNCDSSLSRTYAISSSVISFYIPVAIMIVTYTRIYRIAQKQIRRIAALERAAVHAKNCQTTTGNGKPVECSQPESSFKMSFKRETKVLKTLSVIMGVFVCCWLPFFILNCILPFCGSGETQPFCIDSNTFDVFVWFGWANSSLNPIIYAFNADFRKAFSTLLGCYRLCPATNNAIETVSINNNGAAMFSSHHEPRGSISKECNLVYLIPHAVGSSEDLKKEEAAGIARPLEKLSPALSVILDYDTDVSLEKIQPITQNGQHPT
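Using tetracycline-induced force-coupled D1 Hek293 cells and a calcium dye, signals were followed for 180 s after compound, then for 180 s after EC80 dopamine, to detect inhibitors.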
Chronic BCR inh – chronic active BCR signaling inhibition. Potency, µM (top dose mostly 46.1 µM), inactives show at the top dose activity change, negative = inhibition, most hits filed as inhibitors. 340,000 tested, 0.05% active. ABC-DLBCL IkBa-CBG/CBR reporter, luminescence ratio, 4 h; active = well fitted inhibition curve with a large enough effect in the signal ratio, with a control signal flat, not every such curve was filed as active; inconclusive = small, poorly fitted or top-dose-only effect, or effect the other way, or a change in a side signal; the % refers to the signal ratio;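 note: potency is the fitted concentration of half-maximal effect; plate controls were basal doxycycline-induced cells for no effect and cells given 10 µM MG132 for full effect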
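Concentration-response series (up to 46 uM) were applied to TMD8 dual-reporter cells for 4 h at 37C with doxycycline. Green/red ratio, after filter-overlap correction, defined %Activity; red signal alone was normalised to basal cells and zero luminescence.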
DRD3 agonist – activates the human D3 dopamine receptor; P35462; D3R DiscoveRx beta-arrestin cells, luminescence, 90 min; max activation, %; 410,000 tested, 0.58% active; in the data active = max activation above about 30%; note: 0% is about no effect
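Cells at 1500/well, incubated overnight, then treated with pinned compounds (dopamine as control) for 90 min at 37 degrees C. DiscoveRx reagent added for 30 - 60 minutes at room temperature; luminescence read.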
D1 potentiator – human D1 dopamine receptor positive modulation; potentiation, % at 10 µM; HEK293 TREx D1 cells, calcium flux, dopamine EC20 potentiation; 360,000 tested, 0.036% active; in the data active = potentiation above about 30%; note: 0% is about no effect
D1 ag – human D1 receptor agonism | P21728 | HEK293 T-REx D1 cells, calcium flux, agonist mode | activation, % at 2 µM | 360,000 tested, 1% active | AID 504660; in the data active = activation above about 30%; note: 0% is about no effect
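Inducible HEK293 T-REx D1 cells, force-coupled to calcium signalling, were plated at 4000 cells/well with tetracycline and held overnight at 30 C. After no-wash calcium dye loading, compound-evoked calcium rise over 180 s flagged agonists.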
The depositor's hits bear a star; u = inconclusive; x = not tested or not shown; ! = a repeat was not active. In the library only some 6% were active in any assay of this set; here they are far more common.

SMILES	DRD3 antagonist	D1 antag	Chronic BCR inh	DRD3 agonist	D1 potentiator	D1 ag
CC1(C(=O)NCc2ccccc2)CSCC(=O)N1C1CCN(Cc2ccccc2)CC1 (centres undefined)	-17	x	x	-22	x	x
O=C(c1ccc(CS(=O)(=O)c2ccc(Br)cc2)o1)N1CCCC1	-15	-4	u	4	x	14
CC(C)NC(=O)C1(C)CSCC(=O)N1C1CCN(Cc2ccccc2)CC1 (centres undefined)	-64*	x	x	-21	x	x
CCCCOc1ccccc1N1CCN(CCCN2C(=O)C3CCCN3C2=O)CC1 (centres undefined)	-87*	5	-7%	-17	-7	0
CN(C)CCCNC(=S)NCC(c1ccc(Cl)cc1Cl)c1c[nH]c2ccccc12 (centres undefined)	-23	-40*	u	-11	-4	61*
Cc1cccc(NC(=O)c2cccc(C(=O)Nc3cccc(C)n3)c2)n1	3	-15	-16%	-2	-5	2
CCN(CC)c1nn2c(=O)c(C(=O)NCc3ccccc3Br)cnc2s1	x	-20	x	-21	-1	0
CN(CCC#N)C(=O)COC(=O)c1ccc(Cl)cc1O	6	-34*	-1%	-4	-4	-1
COc1ccc(NC(=O)C2Cc3c(-c4cccc(C(C)=O)c4)ccnc3O2)cc1 (centres undefined)	0	x	x	-24	x	x
COc1ccccc1N1CCN(CCCN2CC(=O)N3CCCCC3C2=O)CC1 (centres undefined)	-53*	x	x	-17	x	x
CCN(CC)c1ccc2c(C)c(Cl)c(=O)oc2c1	-21	1	-11%	-19	0	0
O=C1/C(=C/c2ccccc2[N+](=O)[O-])COc2ccccc21	-71*	x	u	-12	-4	-1
O=C(CCCn1c2ccccc2c(=O)c2ccccc21)Nc1cccc(Cl)c1	x	-16	x	9	-1	4
O=Cc1c[nH]c2ccccc12	x	-55*	x	x	7	1
CNS(=O)(=O)c1cn(CC(=O)Nc2ccc(OC)cc2OC)cc1S(=O)(=O)NC	x	8	x	0	-2	2
Nc1cccnc1Oc1ccccc1F	20	28	u	-6	1	2
O=C(Nc1cccc(C(F)(F)F)c1)Nc1cccs1	x	-44*	x	7	-7	25
O=C(N/N=C/c1ccco1)c1cc(-c2ccc(Br)s2)[nH]n1	0	-1	13%	-5	-7	1
CCCCCC(=O)N1C[C@H](O)[C@@H](n2cc(-c3ccc(F)cc3)nn2)C[C@@H]1c1ccc(OC)cc1	40	x	x	9	x	x
Cc1ccc(NC(=O)c2oc3ccc(S(=O)(=O)N4CCC5(CC4)OCCO5)cc3c2C)cc1C	61	-32*!	-3%	-12	-3	-2
O=C(/C=C/[C@H]1O[C@@H](n2ccc(=O)[nH]c2=O)[C@H](O)[C@@H]1O)NCc1ccc2c(c1)OCO2	0	x	x	-1	x	x
CC(CC(=O)Nc1ccc2c(c1)c(=O)n(C)n2-c1ccccc1F)c1ccccc1 (centres undefined)	-90*	x	x	-22	x	x
Clc1cccc(C2Nc3cccc4cccc(c34)N2)c1Cl	3	-36*	u	-5	-12	2
Cc1cccc(-n2nnnc2SCc2csc(-c3ccccc3)n2)c1	-2	-26	u	7	-2	42*
COC(=O)C(C)Sc1nnc2cc(C)c3cc(C)cc(C)c3n12 (centres undefined)	x	-10	x	2	2	-1
SMILES	DRD3 antagonist	D1 antag	Chronic BCR inh	DRD3 agonist	D1 potentiator	D1 ag
c1ccc(CN2CCc3[nH]c4ccccc4c3C2)cc1	-97*	x	x	-11	x	x
Cc1oc2c(C)c3oc(=O)c4c(c3cc2c1C)CCCC4	26	-5	u	32*	5	1
COc1ccc(CCNC(=O)C2(C)CCC(=O)N2Cc2ccc(F)cc2Cl)cc1OC (centres undefined)	-4	-33*	1%	4	-2	0
O=C(O)c1cccc2cccnc12	-3	-1	-12%	-3	-2	0
CC(NC(=O)c1ccc2c(c1)N(Cc1cccc(F)c1)C(=O)c1ccccc1S2)c1ccccc1 (centres undefined)	x	7	1%	1	-4	4
O=C(NCCc1csc(-c2ccccc2)n1)c1ccco1	20	-30*	1%	-9	-8	0
CC1=Nc2ccccc2/C1=C/c1sc(=S)n(-c2cccc(C(=O)O)c2)c1O	u	-5	u	-1	3	49*
CCOc1ccc(CCNC(=O)Cc2ccc(NC(=O)N3CCSc4ncccc43)cc2)cc1	x	-1	x	0	-1	-1
Cc1ccc(C)c(CSC2=NCCN2C(=O)Cc2ccc([N+](=O)[O-])cc2)c1	-61*	-9	u	-8	-6	1
COc1cc(NC(=O)C2CCN(S(=O)(=O)c3c(C)noc3/C=C/c3cccs3)CC2)cc(OC)c1	x	-11	x	-2	14	6
CCOc1ccccc1CN1CCCC(C(=O)c2ccc(OC)c(OC)c2)C1 (centres undefined)	-51*	11	-13%	-15	-5	4
FC(F)Oc1ccc(NC(=S)NCc2cccnc2)cc1	-3	-3	1%	-5	6	5
CCOc1ccc(NC(=O)CCN2CCN(c3ccccc3OC)CC2)cc1	-91*	-9	-7%	-14	7	2
COc1ccc(-c2noc(-c3ccc(NCc4ccco4)c([N+](=O)[O-])c3)n2)cc1	x	-32*	x	10	2	2
O=C(COC(=O)/C=C/c1cccc(C(F)(F)F)c1)NC1CCCCCC1	0	-15	-1%	2	x	3
Cc1nn(-c2ccccn2)c2c1C(c1ccsc1)C1=C(CCCC1=O)N2 (centres undefined)	-7	-86*	15%	-1	-4	0
Cc1ccc(NC(=O)Cn2cc(S(=O)(=O)c3ccc(F)cc3)c(=O)c3cc4c(cc32)OCO4)cc1	x	2	x	6	-2	1
O=C(NC1CCCCC1)C(c1ccccc1F)N(C(=O)c1csnn1)C1CCCC1 (centres undefined)	-5	-23	-9%	-7	x	61*
NS(=O)(=O)c1ccc(NC(=S)NCc2ccccc2)cc1	-12	-4	7%	0	-5	1
